Assay results reported in PubChem BioAssay.
The source made the active and inactive calls.

Columns and labels:
Albumin (Bos taurus) = Albumin (Bos taurus) (UniProt P02769); experiment: compounds binding labelled BSA control protein – biochemical, small-molecule microarray, Alexa647 label, 635/667 nm fluorescence, artefact control for SMM control protein annotation, profiling panel (AID 1118); conditions: BSA-A647 binding, fluorescence 635 nm, higher = more signal;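 note: score merges 667 nm emission intensity and signal-to-noise per printed compound spot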
Chain of Albumin (Bos taurus) (P02769 whole entry, looked up): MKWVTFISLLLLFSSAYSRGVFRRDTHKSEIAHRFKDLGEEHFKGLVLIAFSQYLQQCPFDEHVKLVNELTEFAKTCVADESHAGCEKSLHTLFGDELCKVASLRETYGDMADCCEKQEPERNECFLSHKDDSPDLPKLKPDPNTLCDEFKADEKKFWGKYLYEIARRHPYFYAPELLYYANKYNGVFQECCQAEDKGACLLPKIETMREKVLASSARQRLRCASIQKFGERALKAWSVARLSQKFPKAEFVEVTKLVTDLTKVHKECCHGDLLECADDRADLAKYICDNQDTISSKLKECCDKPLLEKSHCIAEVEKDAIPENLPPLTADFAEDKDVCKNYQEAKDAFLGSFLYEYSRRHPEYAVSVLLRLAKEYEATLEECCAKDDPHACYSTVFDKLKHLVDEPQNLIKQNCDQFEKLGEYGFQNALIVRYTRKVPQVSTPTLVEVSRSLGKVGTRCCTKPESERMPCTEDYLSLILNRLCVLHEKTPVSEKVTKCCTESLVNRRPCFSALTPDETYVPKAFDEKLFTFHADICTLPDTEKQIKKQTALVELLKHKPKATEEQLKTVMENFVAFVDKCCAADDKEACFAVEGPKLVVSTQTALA

[1] = probe aXIP binding to arrayed compounds – biochemical, NeuroSMM set, 635/667 nm fluorescence, primary screen (AID 1119); conditions: small-molecule microarray, higher = more signal, called active from +8 up or from −8 down;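 note: probe is the protein aXip251-270 applied at 1 µg/mL to compound-printed slides; binding of probe to printed compounds measured as 667 nm fluorescence plus signal to noise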
[2] = probe aNOTCH3 binding on compound microarray – biochemical, small-molecule microarray, 635/667 nm fluorescence, primary screen (AID 1120); conditions: higher = more signal;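 note: probe is a biotin-tagged antibody raised against NOTCH3 rather than NOTCH3 protein; score merges spot fluorescence near 667 nm with spot signal to noise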
[3] = probe aNOTCH2 binding on compound microarray – biochemical, small-molecule microarray, 635/667 nm fluorescence, primary screen (AID 1121); conditions: higher = more signal;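 note: score merges feature fluorescence read at 667 nm with its signal to noise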
[4] = biological target: Carbonic anhydrase 2 (Homo sapiens) (UniProt P00918); experiment: compounds binding carbonic anhydrase 2 – biochemical, small-molecule microarray, Alexa647-labelled CAII, profiling panel (AID 1122); conditions: CAII-A647 binding fluorescence, higher = more signal
[5] = COS7 lysate on small-molecule microarray, probe aHis, 635 nm (AID 1123); conditions: COS7 cell lysate, fluorescence, higher = more signal;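 note: z-score combines 667nm fluorescence intensity with signal-to-noise per printed compound spot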
[6] = probe aLAP1 signal on lysate-treated microarray – cell lysate, small-molecule microarray, COS7 lysate, primary screen (AID 1124); conditions: probe aLAP1, fluorescence, higher = more signal;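 note: lysate comes from COS7 cells expressing LAP1 and is applied at 0.3 µg/mL; score merges spot fluorescence near 667 nm with signal-to-noise over triplicate slides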
Sam68 (KHDRBS1) = experiment: compounds binding KHDRBS1 protein – biochemical, small-molecule microarray, 635 nm fluorescence, primary screen (AID 1125); conditions: higher = more signal;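 note: score merges 667 nm channel intensity with signal to noise over triplicate slides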
[7] = tested on: Chordin-like protein 2 (CHRDL2); experiment: compounds binding chordin-like 2 – biochemical, small-molecule microarray, 635 nm fluorescence, primary screen (AID 1126); conditions: fluorescence 635 nm, higher = more signal;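 note: printed compound slides probed with Chrdl2 protein at 4 µg/mL for 1 h at 4 C; score merges 667 nm emission intensity with signal to noise over three replicate slides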
[8] = biological target: Concanavalin-A (Canavalia ensiformis) (UniProt P02866); experiment: compounds binding concanavalin A lectin – biochemical, small-molecule microarray, Alexa647 label, 635 nm, artefact control for SMM control protein annotation, primary screen (AID 1127); conditions: ConA-A647 binding fluorescence, higher = more signal;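 note: z combines 667 nm emission intensity with signal-to-noise across three replicate slides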
Chain of Concanavalin-A (Canavalia ensiformis) (P02866 whole entry, looked up): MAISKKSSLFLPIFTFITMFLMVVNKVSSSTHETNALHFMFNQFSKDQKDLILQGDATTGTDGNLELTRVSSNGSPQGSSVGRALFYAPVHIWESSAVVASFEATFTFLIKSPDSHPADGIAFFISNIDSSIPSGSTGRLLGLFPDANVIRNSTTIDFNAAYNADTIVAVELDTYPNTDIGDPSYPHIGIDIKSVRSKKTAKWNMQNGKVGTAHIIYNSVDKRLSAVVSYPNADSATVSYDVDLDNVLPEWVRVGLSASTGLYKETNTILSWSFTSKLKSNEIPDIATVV

[9] = compounds binding Alexa647 anti-His antibody – biochemical, small-molecule microarray, 635 nm fluorescence, artefact control for SMM control protein annotation, primary screen (AID 1128); conditions: higher = more signal;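 note: score merges feature fluorescence with signal-to-noise for each printed compound spot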
[10] = tested on: Human papillomavirus type 1a E7 protein (residues 1-88); experiment: HPV1a E7 small-molecule binders, primary screen, biochemical, small-molecule microarray, residues 1-88, 635 nm (AID 1129); conditions: small-molecule microarray binding, fluorescence 635 nm; higher = more signal
[11] = biological target: Focal adhesion kinase 1 (Homo sapiens) (UniProt Q05397); experiment: PTK2 protein binding on printed compound slides – biochemical, small-molecule microarray, 635/667 nm fluorescence, BSA, DTT, primary screen (AID 1130); conditions: 635 nm fluorescence, higher = more signal;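 note: composite of spot emission at 667 nm and signal to noise over triplicate slides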
Chain of Focal adhesion kinase 1 (Homo sapiens) (Q05397 whole entry, looked up): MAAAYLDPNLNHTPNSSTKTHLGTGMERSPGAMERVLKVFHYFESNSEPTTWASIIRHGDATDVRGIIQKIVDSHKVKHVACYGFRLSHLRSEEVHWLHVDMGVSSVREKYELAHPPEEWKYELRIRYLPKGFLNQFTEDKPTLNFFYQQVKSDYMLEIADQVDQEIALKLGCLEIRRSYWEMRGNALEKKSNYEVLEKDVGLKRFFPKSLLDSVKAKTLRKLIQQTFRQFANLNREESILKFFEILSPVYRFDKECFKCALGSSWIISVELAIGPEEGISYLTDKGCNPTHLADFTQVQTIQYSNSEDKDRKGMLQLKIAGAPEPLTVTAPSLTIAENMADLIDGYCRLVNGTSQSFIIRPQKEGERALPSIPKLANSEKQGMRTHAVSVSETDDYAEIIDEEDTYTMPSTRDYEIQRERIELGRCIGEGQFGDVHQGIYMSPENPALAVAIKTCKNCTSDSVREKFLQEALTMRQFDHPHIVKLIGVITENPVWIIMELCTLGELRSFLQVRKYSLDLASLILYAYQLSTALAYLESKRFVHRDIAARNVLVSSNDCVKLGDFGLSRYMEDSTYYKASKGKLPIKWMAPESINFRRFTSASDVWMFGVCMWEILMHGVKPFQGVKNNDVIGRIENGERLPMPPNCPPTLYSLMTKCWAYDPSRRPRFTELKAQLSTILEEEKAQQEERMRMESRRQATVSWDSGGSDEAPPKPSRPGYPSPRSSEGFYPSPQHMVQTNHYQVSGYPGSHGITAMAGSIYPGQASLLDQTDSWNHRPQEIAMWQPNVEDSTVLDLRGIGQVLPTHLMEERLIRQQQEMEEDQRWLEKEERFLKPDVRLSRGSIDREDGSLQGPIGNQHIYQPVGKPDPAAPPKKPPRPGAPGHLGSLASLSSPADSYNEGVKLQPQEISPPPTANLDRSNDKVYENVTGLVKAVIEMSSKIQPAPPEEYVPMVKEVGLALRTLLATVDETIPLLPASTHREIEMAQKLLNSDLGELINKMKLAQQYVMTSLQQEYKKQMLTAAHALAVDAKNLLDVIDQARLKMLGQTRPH

[12] = tested on: Fibrinogen (Alexa647-labelled); experiment: Alexa647-fibrinogen binding to printed small molecules – biochemical, small-molecule microarray, 635/667 nm fluorescence, artefact control for SMM control-protein annotation, profiling panel (AID 1131); conditions: fibrinogen-A647 binding fluorescence, higher = more signal;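 note: z-score merges 667 nm fluorescence with per-spot signal-to-noise over triplicate slides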
[13] = biological target: Follistatin (Homo sapiens) (UniProt P19883); experiment: FST protein binding to printed compounds – biochemical, small-molecule microarray, 635/667 nm fluorescence, primary screen (AID 1132); conditions: 635 nm fluorescence, higher = more signal
Chain of Follistatin (Homo sapiens) (P19883 whole entry, looked up): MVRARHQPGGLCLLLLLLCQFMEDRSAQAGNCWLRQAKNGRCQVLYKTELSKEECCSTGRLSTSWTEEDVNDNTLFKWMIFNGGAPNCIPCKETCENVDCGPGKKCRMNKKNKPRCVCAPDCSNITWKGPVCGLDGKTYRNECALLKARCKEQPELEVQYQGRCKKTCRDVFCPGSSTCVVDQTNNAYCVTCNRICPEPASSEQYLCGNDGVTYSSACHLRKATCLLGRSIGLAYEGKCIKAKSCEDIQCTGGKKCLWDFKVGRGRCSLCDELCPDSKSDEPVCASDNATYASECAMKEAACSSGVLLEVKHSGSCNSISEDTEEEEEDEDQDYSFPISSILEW

[14] = biological target: Fibroblast growth factor 2 (Homo sapiens) (UniProt P09038); experiment: basic fibroblast growth factor binding to printed compounds – biochemical, small-molecule microarray, 635/667 nm fluorescence, primary screen (AID 1133); conditions: FGF2, fluorescence 635/667, higher = more signal
Chain of Fibroblast growth factor 2 (Homo sapiens) (P09038 whole entry, looked up): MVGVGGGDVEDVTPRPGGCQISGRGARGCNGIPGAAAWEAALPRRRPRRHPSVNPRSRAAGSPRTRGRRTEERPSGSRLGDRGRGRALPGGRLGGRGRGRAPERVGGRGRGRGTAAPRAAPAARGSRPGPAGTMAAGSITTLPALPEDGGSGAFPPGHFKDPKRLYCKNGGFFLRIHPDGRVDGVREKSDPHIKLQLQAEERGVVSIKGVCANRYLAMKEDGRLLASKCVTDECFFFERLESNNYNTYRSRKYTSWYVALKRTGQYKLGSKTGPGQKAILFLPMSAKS

[15] = JC-1 mitochondrial potential readout, lung cancer cells – cell-based, A549, JC-1 fluorescence, basal, 24 h, 100 nL, profiling panel (AID 1138); conditions: higher = more signal;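 note: A549 lung adenocarcinoma cells under basal conditions with no added stimulus; test concentration not given here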
Lefty1 = Lefty1 protein binding to printed compounds – biochemical, small-molecule microarray, 635/667 nm fluorescence, primary screen (AID 1139); conditions: fluorescence 635/667, higher = more signal
[16] = tested on: wheat germ agglutinin (Triticum aestivum), Alexa647-labelled; experiment: Alexa647-WGA lectin binding to printed small molecules – biochemical, small-molecule microarray, 635/667 nm fluorescence, artefact control for SMM control-protein annotation, profiling panel (AID 1140); conditions: WGA-A647 binding, 635 nm fluorescence, higher = more signal;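 note: score merges 667 nm feature emission with signal to noise over triplicate slides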
[17] = biological target: Luciferin 4-monooxygenase (Photinus pyralis) (UniProt P08659); experiment: inhibition of purified Photinus pyralis luciferase – biochemical, luminescence, purified enzyme, 2006 set, primary screen (AID 1141); conditions: purified firefly luciferase, SteadyGlo luminescence, 30 min; higher = more signal, called active from +8 up or from −8 down;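 note: cell-free assay with purified firefly luciferase at 100 ng per well in PBS; test concentration not given here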
Chain of Luciferin 4-monooxygenase (Photinus pyralis) (P08659 whole entry, looked up): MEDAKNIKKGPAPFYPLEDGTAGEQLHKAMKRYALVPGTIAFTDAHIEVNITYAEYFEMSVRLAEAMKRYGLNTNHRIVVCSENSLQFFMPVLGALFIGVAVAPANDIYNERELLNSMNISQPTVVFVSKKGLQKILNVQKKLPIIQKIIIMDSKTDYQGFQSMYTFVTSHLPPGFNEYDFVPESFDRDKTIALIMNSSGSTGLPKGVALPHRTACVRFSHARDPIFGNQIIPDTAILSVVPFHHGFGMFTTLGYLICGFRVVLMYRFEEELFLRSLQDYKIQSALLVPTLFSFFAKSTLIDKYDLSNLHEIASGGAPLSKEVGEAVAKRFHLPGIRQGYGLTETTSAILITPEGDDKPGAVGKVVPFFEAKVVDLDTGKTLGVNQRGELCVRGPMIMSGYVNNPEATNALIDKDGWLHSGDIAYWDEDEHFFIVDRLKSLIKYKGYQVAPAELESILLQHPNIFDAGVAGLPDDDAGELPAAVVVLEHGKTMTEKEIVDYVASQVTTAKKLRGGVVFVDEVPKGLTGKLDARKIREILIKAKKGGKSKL

Compound	composite z-score (Albumin (Bos taurus))	composite Z-score [1]	composite z-score [2]	composite z-score [3]	composite z-score [4]	composite z-score [5]	composite z-score [6]	composite z-score (Sam68 (KHDRBS1))	composite z-score [7]	composite z-score [8]	composite z-score [9]	composite z-score [10]	composite z-score [11]	composite z-score [12]	composite z-score [13]	composite z-score [14]	z-score [15]	composite z-score (Lefty1)	composite z-score [16]	z-score [17]
C=CC[C@]12N=C(c3ccc(OCCCO)cc3)O[C@H]1c1ccccc1N(Cc1ccccc1)C2=O	-0.0059	1.2 (inactive)	0.0225	-0.078	0.669	2.12	0.38	0.98	0.317	0.385	1.74	0.998	0.804	-0.0608	1.29	1.34	-1.21	-0.0331	0.442	-4.07 (inactive)
O=C1O[C@H](c2ccccc2)[C@H](c2ccccc2)N2[C@H]1[C@@H](C(=O)N1CCN(c3ncccn3)CC1)[C@]1(C(=O)Nc3ccc(C#CC4=CCCCC4)cc31)[C@H]2c1ccc(O)cc1	0.444	-0.239 (inactive)	0.0533	-0.0282	0.413	1.81	0.853	1.3	-0.0356	0.893	0.896	1.21	0.0908	0.756	0.792	0.357	-0.48	0.497	0.605	-0.0055 (inactive)
CN1C(=O)C2C=CC(C(O)c3ccc(-c4ccccc4)s3)N(N(c3ccccc3)c3ccccc3)C2C1=O (stereo not given)	0.828	0.81 (inactive)	-0.0865	-0.134	0.365	1.69	-0.149	0.749	0.414	1.08	0.0993	0.628	0.162	0.528	1.14	-0.314	0.767	-0.119	1.08	-0.377 (inactive)
Cc1ccc(S[C@]2(C(=O)NC(C)C)CC(=O)N(Cc3ccccc3Cl)[C@@H]2c2ccc(CO)cc2I)cc1	0.408	0.219 (inactive)	-0.469	-0.168	0.779	1.21	-0.147	0.462	-0.793	-0.139	3.21	0.164	-0.0745	0.628	0.237	-0.934	0.905	-0.658	0.648	-0.102 (inactive)
C=CCC(OC(C)=O)[C@@H]1[C@@H](N(Cc2cccc3ccccc23)C(=O)c2ccc(-c3ccccc3)cc2)c2cc(OCCCO)ccc2N1C(=O)Cc1ccc(OC)cc1 (stereo not given in full)	0.173	-0.829 (inactive)	-0.0232	-0.143	0.0745	0.0863	-0.0691	-0.0453	-0.147	0.0866	0.364	-0.128	0.179	0.603	0.652	-0.0199	1.06	0.246	0.281	0.912 (inactive)
COc1ccc([C@H]2OC[C@@H]3CC4(CC=CC4)C(=O)N32)cc1	-0.505	0.544 (inactive)	0.146	-0.0662	0.278	0.383	-0.129	0.964	1.54	-0.572	-0.648	0.828	0.282	-0.163	1.4	0.848	-0.661	1.35	-0.284	-0.573 (inactive)
CC(C)c1ccc(NN2C(C(O)c3cc(C(F)(F)F)cc(C(F)(F)F)c3)C=CC3C(=O)N(c4ccccc4)C(=O)C32)cc1 (stereo not given)	0.588	-0.117 (inactive)	0.0203	0.0506	0.489	2.43	0.152	0.924	-0.219	0.568	0.444	1.22	0.579	0.975	-0.105	-0.313	-0.731	-0.842	1.13	0.0708 (inactive)
COCCOC(=O)N1C(=O)[C@@]2(c3cc(C#CCCO)ccc31)[C@H](C(=O)Nc1nc3ccccc3s1)[C@H]1C(=O)O[C@H](c3ccccc3)[C@H](c3ccccc3)N1[C@@H]2c1ccc(OCCO)cc1	0.72	-1.03 (inactive)	0.286	-0.0028	0.295	0.793	0.225	1.28	0.387	1.07	0.738	0.957	0.128	0.944	1.27	1.65	-2.4	1.26	0.482	-2.56 (inactive)
CC(=O)n1cc(C(O)C2C=CC3C(=O)N(C)C(=O)C3N2Nc2ccccc2)c2ccccc21 (stereo not given)	0.712	-0.803 (inactive)	0.235	0.027	0.562	1.84	-0.0989	1.11	1.25	0.897	1.88	1.11	0.214	0.898	1.12	0.607	-0.0732	0.859	0.809	0.376 (inactive)
O=C1c2ccccc2[C@@]2(Cc3ccccc3N(CC(F)(F)F)C2=O)[C@H](c2ccc(CO)cc2)N1Cc1ccccc1Cl	-0.465	0.142 (inactive)	-0.191	-0.228	-0.227	-0.0414	-0.153	0.428	0.929	0.409	0.181	-0.265	-0.121	-0.134	1.12	0.652	-0.000595	0.667	-0.518	-0.496 (inactive)
